These results are taken from publication PMC7862700, “An all-to-all approach to the identification of sequence-specific readers for epigenetic DNA modifications on cytosine”.

Test in all cases: DAPPL (digital affinity profiling via proximity ligation, sequencing); 10 mM Tris-HCl pH 7.5, 50 mM NaCl, 1 mM DTT, 4% glycerol, room temperature, 30 min; GST-TFs on glutathione beads, 16-mer random dsDNA library, 0.1% formaldehyde crosslink after washing; high values mean tight binding
Holding throughout (details): protein: recombinant; tags: N-terminal GST; dsDNA, one strand shown

One assay deals with T1, SPIC (Homo sapiens, UniProt Q8N5J4 1-248).
T1 sequence: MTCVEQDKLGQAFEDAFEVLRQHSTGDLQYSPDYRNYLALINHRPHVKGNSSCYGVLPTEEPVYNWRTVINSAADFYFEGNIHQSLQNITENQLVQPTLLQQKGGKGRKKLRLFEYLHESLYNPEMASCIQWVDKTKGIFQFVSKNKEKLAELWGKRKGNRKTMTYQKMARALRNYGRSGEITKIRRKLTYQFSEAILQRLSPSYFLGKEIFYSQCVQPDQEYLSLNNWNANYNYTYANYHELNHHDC
The gist of the method:
(§1)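 Binding signal is given per hexamer as its read frequency for a factor divided by its frequency in the tag-only sample. GST-fused human transcription factors were expressed in yeast, captured on glutathione beads, barcoded with DNA and pooled with that sample, then incubated with 200 nmole of a 16-mer random double-stranded DNA library in Tris/NaCl/DTT/glycerol buffer for 30 min at room temperature. The pools were then washed, crosslinked, proximity-ligated, amplified by PCR and sequenced on an Illumina NextSeq500.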

A further assay deals with T2, GABPA (Homo sapiens, UniProt Q06546 1-454).
T2 sequence: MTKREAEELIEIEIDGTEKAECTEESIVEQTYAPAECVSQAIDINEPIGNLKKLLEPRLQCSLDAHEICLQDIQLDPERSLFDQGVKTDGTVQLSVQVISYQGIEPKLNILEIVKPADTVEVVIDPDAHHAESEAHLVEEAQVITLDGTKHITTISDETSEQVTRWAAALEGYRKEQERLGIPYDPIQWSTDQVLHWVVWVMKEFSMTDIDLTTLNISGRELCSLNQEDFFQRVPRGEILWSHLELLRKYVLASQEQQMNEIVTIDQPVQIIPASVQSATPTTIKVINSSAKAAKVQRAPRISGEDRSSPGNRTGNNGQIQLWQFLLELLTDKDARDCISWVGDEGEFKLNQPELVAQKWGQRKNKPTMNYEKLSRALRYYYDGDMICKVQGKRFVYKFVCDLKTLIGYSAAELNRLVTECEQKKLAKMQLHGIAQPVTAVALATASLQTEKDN
The essentials: as §1

The target of the next assay is T3, ERG (Homo sapiens, UniProt P11308 1-479).
T3 sequence: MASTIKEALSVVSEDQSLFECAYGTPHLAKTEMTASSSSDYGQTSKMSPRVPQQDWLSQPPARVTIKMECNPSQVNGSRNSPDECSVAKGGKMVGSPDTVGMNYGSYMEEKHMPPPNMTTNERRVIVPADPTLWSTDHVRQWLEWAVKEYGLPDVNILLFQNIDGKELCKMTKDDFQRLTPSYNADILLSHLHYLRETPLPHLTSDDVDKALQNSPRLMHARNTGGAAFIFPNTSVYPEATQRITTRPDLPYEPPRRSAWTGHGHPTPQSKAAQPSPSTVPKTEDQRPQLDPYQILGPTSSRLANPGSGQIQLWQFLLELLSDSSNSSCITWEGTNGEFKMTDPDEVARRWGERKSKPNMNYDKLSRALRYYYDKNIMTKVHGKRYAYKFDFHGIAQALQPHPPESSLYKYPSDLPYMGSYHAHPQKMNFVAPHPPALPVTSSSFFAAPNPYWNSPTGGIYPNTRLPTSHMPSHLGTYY
The gist of the method: as §1

In a further assay the target is ELF1 (Homo sapiens, UniProt P32519 1-619). The essentials: as §1
Chain of ELF1 (P32519 whole entry): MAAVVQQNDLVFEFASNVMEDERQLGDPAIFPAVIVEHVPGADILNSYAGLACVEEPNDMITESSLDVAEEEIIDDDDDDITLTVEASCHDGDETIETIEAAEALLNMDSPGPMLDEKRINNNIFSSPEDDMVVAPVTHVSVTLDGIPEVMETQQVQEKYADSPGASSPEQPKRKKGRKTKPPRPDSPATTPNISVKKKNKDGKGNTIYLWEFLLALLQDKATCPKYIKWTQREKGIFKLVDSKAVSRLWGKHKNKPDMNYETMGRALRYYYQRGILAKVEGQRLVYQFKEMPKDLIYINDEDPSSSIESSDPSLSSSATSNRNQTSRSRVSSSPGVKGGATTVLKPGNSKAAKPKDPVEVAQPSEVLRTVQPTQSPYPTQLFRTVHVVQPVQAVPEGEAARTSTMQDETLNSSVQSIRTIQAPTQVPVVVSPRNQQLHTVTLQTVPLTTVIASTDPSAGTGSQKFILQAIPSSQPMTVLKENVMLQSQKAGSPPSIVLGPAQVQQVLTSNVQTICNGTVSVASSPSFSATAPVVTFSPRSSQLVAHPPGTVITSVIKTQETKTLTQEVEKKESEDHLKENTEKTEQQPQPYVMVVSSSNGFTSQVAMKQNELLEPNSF
Another assay addresses ELF4 (Homo sapiens, UniProt Q99607 1-663). The essentials:
as §1

The next assay addresses T4, ELK4 (Homo sapiens, UniProt P28324-2 1-405).
T4 sequence: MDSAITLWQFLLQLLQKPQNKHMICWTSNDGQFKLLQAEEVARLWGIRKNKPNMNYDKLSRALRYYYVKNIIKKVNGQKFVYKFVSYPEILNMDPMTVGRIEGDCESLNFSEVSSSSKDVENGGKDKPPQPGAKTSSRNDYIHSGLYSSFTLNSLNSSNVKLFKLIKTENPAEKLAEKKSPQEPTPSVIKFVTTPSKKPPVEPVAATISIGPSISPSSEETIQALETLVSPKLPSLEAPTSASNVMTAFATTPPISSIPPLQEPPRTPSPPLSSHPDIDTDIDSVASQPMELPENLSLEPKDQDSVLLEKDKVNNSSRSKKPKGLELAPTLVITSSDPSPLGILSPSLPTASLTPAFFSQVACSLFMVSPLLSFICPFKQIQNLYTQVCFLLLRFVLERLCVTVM
The essentials:
as §1

The next assay has as its target T5, ETV2 (Homo sapiens, UniProt O00321 1-342).
T5 sequence: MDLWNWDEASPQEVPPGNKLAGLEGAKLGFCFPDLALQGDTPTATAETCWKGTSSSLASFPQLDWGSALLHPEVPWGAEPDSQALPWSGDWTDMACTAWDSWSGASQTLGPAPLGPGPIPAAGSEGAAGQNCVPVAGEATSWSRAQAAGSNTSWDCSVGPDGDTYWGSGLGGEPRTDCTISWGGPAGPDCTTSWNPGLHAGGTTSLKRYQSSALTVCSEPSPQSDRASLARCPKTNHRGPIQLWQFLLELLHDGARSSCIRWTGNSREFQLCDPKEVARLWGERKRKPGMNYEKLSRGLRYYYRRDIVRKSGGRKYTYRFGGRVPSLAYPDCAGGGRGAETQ
The essentials:
as §1

A further assay addresses ETV1 (Homo sapiens, UniProt P50549 1-477). The essentials: as §1
The target of another assay is T6, ETV3L (Homo sapiens, UniProt Q6ZN32 1-361).
T6 sequence: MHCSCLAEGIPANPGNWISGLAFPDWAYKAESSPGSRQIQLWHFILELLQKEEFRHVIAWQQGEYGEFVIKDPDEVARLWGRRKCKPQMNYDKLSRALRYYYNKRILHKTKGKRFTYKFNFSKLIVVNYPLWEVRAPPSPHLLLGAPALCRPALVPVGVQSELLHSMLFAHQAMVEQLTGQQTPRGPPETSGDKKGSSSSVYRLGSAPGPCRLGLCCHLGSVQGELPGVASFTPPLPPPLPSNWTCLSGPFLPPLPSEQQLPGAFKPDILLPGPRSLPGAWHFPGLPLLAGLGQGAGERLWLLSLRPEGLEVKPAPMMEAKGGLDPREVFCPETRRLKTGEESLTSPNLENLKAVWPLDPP
The gist of the method:
as §1

The target of another assay is T7, SPDEF (Homo sapiens, UniProt O95238 1-335).
T7 sequence: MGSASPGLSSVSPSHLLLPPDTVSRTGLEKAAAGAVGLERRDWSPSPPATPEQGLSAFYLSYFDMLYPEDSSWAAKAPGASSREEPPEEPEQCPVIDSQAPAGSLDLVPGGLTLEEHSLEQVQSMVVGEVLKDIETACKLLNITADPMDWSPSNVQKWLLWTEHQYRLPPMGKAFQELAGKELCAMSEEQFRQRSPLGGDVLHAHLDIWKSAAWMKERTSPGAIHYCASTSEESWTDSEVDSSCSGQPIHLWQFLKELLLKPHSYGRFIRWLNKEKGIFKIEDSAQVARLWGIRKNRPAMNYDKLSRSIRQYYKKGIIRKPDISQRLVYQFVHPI
The essentials:
as §1

The target of the next assay is T8, ETV3 (Homo sapiens, UniProt P41162-2 1-143).
T8 sequence: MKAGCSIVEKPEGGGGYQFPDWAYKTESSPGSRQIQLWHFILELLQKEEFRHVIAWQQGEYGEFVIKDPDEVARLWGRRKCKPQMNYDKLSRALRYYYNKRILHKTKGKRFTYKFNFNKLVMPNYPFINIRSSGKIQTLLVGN
The gist of the method: as §1

The next assay has as its target SPIB (Homo sapiens, UniProt Q01892 1-262). The gist of the method: as §1

Chain of ELF4 (Q99607 whole entry): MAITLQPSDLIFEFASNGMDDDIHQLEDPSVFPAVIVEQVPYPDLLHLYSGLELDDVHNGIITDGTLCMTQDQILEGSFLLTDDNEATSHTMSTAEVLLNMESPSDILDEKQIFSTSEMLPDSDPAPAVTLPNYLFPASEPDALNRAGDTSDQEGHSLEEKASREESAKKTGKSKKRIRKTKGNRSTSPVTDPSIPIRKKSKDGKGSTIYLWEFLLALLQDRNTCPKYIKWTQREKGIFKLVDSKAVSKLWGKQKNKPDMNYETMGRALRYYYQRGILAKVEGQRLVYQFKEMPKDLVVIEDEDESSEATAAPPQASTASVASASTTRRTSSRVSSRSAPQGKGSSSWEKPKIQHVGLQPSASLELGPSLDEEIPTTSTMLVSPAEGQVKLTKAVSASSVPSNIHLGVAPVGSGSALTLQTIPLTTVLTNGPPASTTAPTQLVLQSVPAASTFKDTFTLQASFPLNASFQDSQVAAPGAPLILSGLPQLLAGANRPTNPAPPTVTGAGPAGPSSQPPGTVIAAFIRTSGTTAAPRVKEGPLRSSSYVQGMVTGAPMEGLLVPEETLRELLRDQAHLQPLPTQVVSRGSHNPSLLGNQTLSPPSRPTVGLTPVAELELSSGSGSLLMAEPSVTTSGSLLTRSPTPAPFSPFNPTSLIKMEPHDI
Chain of SPIB (Q01892 whole entry): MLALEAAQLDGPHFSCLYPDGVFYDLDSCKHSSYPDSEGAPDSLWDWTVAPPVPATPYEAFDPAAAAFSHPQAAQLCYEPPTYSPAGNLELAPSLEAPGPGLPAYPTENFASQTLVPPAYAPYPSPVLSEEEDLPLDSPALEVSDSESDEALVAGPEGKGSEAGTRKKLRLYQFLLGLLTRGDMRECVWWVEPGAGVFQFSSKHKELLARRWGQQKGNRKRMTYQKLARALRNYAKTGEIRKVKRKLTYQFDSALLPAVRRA
Chain of ETV1 (P50549 whole entry): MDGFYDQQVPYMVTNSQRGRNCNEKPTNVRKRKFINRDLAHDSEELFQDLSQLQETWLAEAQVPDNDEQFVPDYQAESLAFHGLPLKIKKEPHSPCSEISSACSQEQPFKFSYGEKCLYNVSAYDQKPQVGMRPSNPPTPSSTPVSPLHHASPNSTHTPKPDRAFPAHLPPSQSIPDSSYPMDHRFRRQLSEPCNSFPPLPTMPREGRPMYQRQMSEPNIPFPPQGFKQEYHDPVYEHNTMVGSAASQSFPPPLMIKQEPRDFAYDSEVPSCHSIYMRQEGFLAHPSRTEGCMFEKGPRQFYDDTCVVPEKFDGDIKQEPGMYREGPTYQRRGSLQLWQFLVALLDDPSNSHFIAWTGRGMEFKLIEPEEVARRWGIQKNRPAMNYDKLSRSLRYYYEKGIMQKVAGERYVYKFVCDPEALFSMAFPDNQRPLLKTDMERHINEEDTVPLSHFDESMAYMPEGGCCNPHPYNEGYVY

Take CTGGGG: the binding signal in the assay with SPIC is 1 fold enrichment (6-mer frequency, TF over GST control).

Take CCTAGG: the binding signal with GABPA is 1.04 fold enrichment (6-mer frequency, TF over GST control); in the assay with ERG it was 1 fold enrichment (6-mer frequency, TF over GST control); in the assay with ELF1, 1.07 fold enrichment (6-mer frequency, TF over GST control); with SPIC, 1.1 fold enrichment (6-mer frequency, TF over GST control); with ELF4, 1.07 fold enrichment (6-mer frequency, TF over GST control); in the assay with ELK4, 1.04 fold enrichment (6-mer frequency, TF over GST control). In addition, the binding signal with ETV2 was 1.03 fold enrichment (6-mer frequency, TF over GST control); in the assay with ETV1 it was 1.02 fold enrichment (6-mer frequency, TF over GST control); with ETV3L, 1.03 fold enrichment (6-mer frequency, TF over GST control); in the assay with SPDEF, 1.02 fold enrichment (6-mer frequency, TF over GST control); with ETV3, 1.1 fold enrichment (6-mer frequency, TF over GST control).

For TGCAGA, the binding signal was 1.03 fold enrichment (6-mer frequency, TF over GST control) with SPIB; 1.06 fold enrichment (6-mer frequency, TF over GST control) with SPIC; 1 fold enrichment (6-mer frequency, TF over GST control) with ELF4.
